Test results published in PubChem BioAssay (Tox21).
Records with an inconclusive call do not appear. The source made the active and inactive calls. Unless noted, calls come from the whole dose curve; as a rule, active = well fitted curve in the direction sought with a large enough effect in the repeat runs; inconclusive = weak or mixed curves; inactive = no such curve, though single readings can be large; an effect the other way counts as inactive or inconclusive.

Experiments:
[1] = qHTS assay to identify small molecule agonists of the peroxisome proliferator-activated receptor delta (PPARd) signaling pathway - cell viability counter screen (AID 743211); note: % is set by controls: 0 for no effect and ±100 for the full control effect; nearly all actives have a fitted effect of over 55% in size
Method in brief: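 Viability of GeneBLAzer PPARd UAS-bla HEK293H cells was assessed after 17 h compound incubation at 37C, using CellTiter-Glo reagent added after the reporter read and luminescence recorded 30 min later.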

[2] = qHTS assay to identify small molecule antagonists of the peroxisome proliferator-activated receptor delta (PPARd) signaling pathway - cell viability counter screen (AID 743213); note: % is set by controls: 0 for no effect and ±100 for the full control effect; nearly all actives have a fitted effect of over 50% in size
Method in brief: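 Same-well viability: cells pre-incubated 5 h, dosed with compound plus 300 nM L165041, kept 17 h at 37 C, FRET substrate 2 h RT, then CellTiter-Glo 30 min RT and luminescence.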

[3] = target: Bile acid receptor (Homo sapiens) (UniProt Q96RI1); assay: qHTS assay to identify small molecule antagonists of the farnesoid-X-receptor (FXR) signaling pathway (AID 743217; active = well fitted inhibition curve with a large enough effect in the signal ratio in the repeat runs, not every such curve was filed as active; the % refers to the signal ratio; note: % is set by controls: 0 for no effect and ±100 for the full control effect)
Method in brief: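 FRET fluorescence after 2 h room-temperature LiveBLAzer loading gives the readout. Prior step: FXR-bla HEK 293T cells, seeded and incubated 5 h, received test compounds plus 50 uM final CDCA for 16 h at 37 °C.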

[4] = target: Bile acid receptor (Homo sapiens) (UniProt Q96RI1); assay: qHTS assay to identify small molecule agonists of the farnesoid-X-receptor (FXR) signaling pathway (AID 743220; active = well fitted activation curve with a large enough effect in the signal ratio in the repeat runs, not every such curve was filed as active; the % refers to the signal ratio; note: % is set by controls: 0 for no effect and ±100 for the full control effect)
Method in brief: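 FXR-UAS-bla HEK 293T cells carrying a UAS-driven beta-lactamase reporter were plated for 5 h at 37C/5% CO2, then exposed to DMSO-dissolved Tox21 10K compounds for 16 h at 37C. A LiveBLAzer B/G FRET substrate was loaded for 2 h at room temperature before fluorescence reading.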

[5] = qHTS assay to identify small molecule antagonists of the farnesoid-X-receptor (FXR) signaling pathway - cell viability counter screen (AID 743221; active = well fitted cell-killing curve with a large enough effect in the repeat runs, not every such curve was filed as active; note: % is set by controls: 0 for no effect and ±100 for the full control effect; nearly all actives have a fitted effect of over 50% in size)
Method in brief: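 Quantitative HTS of the Tox21 10K library run in parallel with the beta-lactamase reporter read. HEK 293T cells carrying a UAS-driven bla reporter got compound and 50 uM CDCA (final) for 16 h; ATP-based luminescence followed.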

[6] = target: Vitamin D3 receptor (Homo sapiens) (UniProt P11473); assay: qHTS assay to identify small molecule agonists of the vitamin D receptor (VDR) signaling pathway (AID 743222; calls by dose curve; note: % is set by controls: 0 for no effect and ±100 for the full control effect)
Method in brief: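 Following 4 h attachment at 37C, VDR-bla cells (2,000 per well) received DMSO-dissolved compounds or controls. After 16 h incubation, LiveBLAzer B/G FRET substrate was added and fluorescence read 2 h later at room temperature.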

[7] = qHTS assay to identify small molecule agonists of the vitamin D receptor (VDR) signaling pathway - cell viability counter screen (AID 743224); note: series mostly up to about 63 µM; % is set by controls: 0 for no effect and ±100 for the full control effect; nearly all actives have a fitted effect of over 50% in size
Method in brief: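 In parallel with the bla FRET readout, cytotoxicity toward VDR-bla cells after 16 h compound exposure was assessed by CellTiter-Glo, with luminescence recorded after a 30 min room-temperature incubation.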

[8] = qHTS assay to identify small molecule antagonists of the vitamin D receptor (VDR) signaling pathway - cell viability counter screen (AID 743225); note: % is set by controls: 0 for no effect and ±100 for the full control effect; nearly all actives have a fitted effect of over 50% in size
Method in brief: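 Cells (VDR-UAS-bla HEK 293T) are plated, rested 4 h at 37C, dosed with compound and 3 nM final 1-alpha,25-dihydroxy vitamin D3, and incubated 16 h. Viability is taken from CellTiter-Glo luminescence in the reporter wells.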

[9] = qHTS assay to identify small molecule agonists of the NFkB signaling pathway - cell viability counter screen (AID 1159515; calls by dose curve; note: series mostly up to about 61 µM; % is set by controls: 0 for no effect and ±100 for the full control effect; nearly all actives have a fitted effect of over 55% in size)
Method in brief: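 Plate 2,000 NFkB-bla ME-180 cells/well; incubate overnight. Add compounds, 5 hr at 37 C. Add FRET substrate, 1.5 hr RT. Add CellTiter-Glo, 30 min RT; read luminescence.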

[10] = qHTS assay to identify small molecule agonists of the endoplasmic reticulum stress response signaling pathway (AID 1159516; active = well fitted activation curve with a large enough effect in the signal ratio in the repeat runs, not every such curve was filed as active; the % refers to the signal ratio; note: % is set by controls: 0 for no effect and ±100 for the full control effect)
Method in brief: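 Beta-lactamase expression from the ER stress response element in HeLa reporter cells is quantified with the LiveBLAzer B/G FRET substrate, read at 405 nm excitation after 2 hr at room temperature, following 5 hr compound treatment at 37 C.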

[11] = qHTS assay to identify small molecule agonists of the endoplasmic reticulum stress response signaling pathway - cell viability counter screen (AID 1159517; calls by dose curve)
Method in brief: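 Cpd-treated ESRE-bla HeLa (5 hr, 37 C) → LiveBLAzer 2 hr RT → CellTiter-Glo 30 min RT → luminescence.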

[12] = qHTS assay to identify small molecule antagonists of the retinoid-related orphan receptor gamma (ROR-gamma) signaling pathway - cell viability counter screen (AID 1159520)
Method in brief: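 Tet-on ROR gamma CHO cells (1,000/well) were plated 4 hr, given compounds in DMSO for 2 hr at 37 C, then induced with 1 uM final doxycycline for 16 hr. Viability was read as ATP by CellTiter-Glo luminescence after 30 min.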

[13] = target: Nuclear receptor ROR-gamma (Homo sapiens) (UniProt P51449); assay: qHTS assay to identify small molecule antagonists of the retinoid-related orphan receptor gamma (ROR-gamma) signaling pathway (AID 1159521)
Method in brief: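 RORγ antagonism is scored from reduced reporter luminescence in Tet-on CHO cells. Induction used 1 uM final doxycycline hyclate for 16 h at 37 C, following a 2 h compound exposure.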

[14] = qHTS assay to identify small molecule agonists of the AP-1 signaling pathway - cell viability counter screen (AID 1159525; calls by dose curve; note: nearly all actives have a fitted effect of over 55% in size)
Method in brief: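 Each titration point was normalised to DMSO and tetra n-octyl ammonium bromide controls. The read was Cell Titer Glo luminescence after 30 min at RT, following 5 h compound exposure of ME-180 AP-1-bla cells at 37 °C.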

[15] = qHTS assay to identify small molecule agonists of the AP-1 signaling pathway (AID 1159526; calls by dose curve; note: % is set by controls: 0 for no effect and ±100 for the full control effect)
[16] = target: Peroxisome proliferator-activated receptor delta (Homo sapiens) (UniProt Q03181); assay: qHTS assay to identify small molecule agonists of the peroxisome proliferator-activated receptor delta (PPARd) signaling pathway (AID 743212; calls by dose curve; note: % is set by controls: 0 for no effect and ±100 for the full control effect)
Method in brief: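 Cells expressing a UAS-driven beta-lactamase reporter (PPARd-bla HEK293H) were given test compounds after a 5 h settle and kept at 37 C. Reporter activity was then measured as FRET fluorescence using LiveBLAzer B/G substrate.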

[17] = target: Peroxisome proliferator-activated receptor delta (Homo sapiens) (UniProt Q03181); assay: qHTS assay to identify small molecule antagonists of the peroxisome proliferator-activated receptor delta (PPARd) signaling pathway (AID 743215; active = well fitted inhibition curve with a large enough effect in the signal ratio in the repeat runs, not every such curve was filed as active; the % refers to the signal ratio)
Method in brief: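 Fluorescence from cleaved LiveBLAzer B/G FRET substrate (2 h, room temperature) reports PPARd-driven beta-lactamase in HEK293H UAS-bla cells. Cells had been treated 17 h at 37 C with compound plus 300 nM final L165041.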

[18] = qHTS assay to identify small molecule agonists of the farnesoid-X-receptor (FXR) signaling pathway - cell viability counter screen (AID 743218); note: % is set by controls: 0 for no effect and ±100 for the full control effect; nearly all actives have a fitted effect of over 45% in size
Method in brief: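 Readout: CellTiter-Glo luminescence, 30 min RT, multiplexed after the FXR-bla FRET reading. HEK 293T FXR-UAS-bla cells received compound 5 h post-plating and were incubated 16 h at 37 C.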

[19] = target: Vitamin D3 receptor (Homo sapiens) (UniProt P11473); assay: qHTS assay to identify small molecule antagonists of the vitamin D receptor (VDR) signaling pathway (AID 743223; active = well fitted inhibition curve with a large enough effect in the signal ratio in the repeat runs, not every such curve was filed as active; the % refers to the signal ratio; note: % is set by controls: 0 for no effect and ±100 for the full control effect)
Method in brief: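 Fluorescence from LiveBLAzer B/G FRET substrate, read after 2 h at room temperature, reflects beta-lactamase reporter activity in VDR-bla cells treated 16 h at 37C with compounds and agonist 1alpha,25-dihydroxyvitamin D3 (3 nM final).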

Sequence of Peroxisome proliferator-activated receptor delta (Homo sapiens) (Q03181 whole entry, looked up): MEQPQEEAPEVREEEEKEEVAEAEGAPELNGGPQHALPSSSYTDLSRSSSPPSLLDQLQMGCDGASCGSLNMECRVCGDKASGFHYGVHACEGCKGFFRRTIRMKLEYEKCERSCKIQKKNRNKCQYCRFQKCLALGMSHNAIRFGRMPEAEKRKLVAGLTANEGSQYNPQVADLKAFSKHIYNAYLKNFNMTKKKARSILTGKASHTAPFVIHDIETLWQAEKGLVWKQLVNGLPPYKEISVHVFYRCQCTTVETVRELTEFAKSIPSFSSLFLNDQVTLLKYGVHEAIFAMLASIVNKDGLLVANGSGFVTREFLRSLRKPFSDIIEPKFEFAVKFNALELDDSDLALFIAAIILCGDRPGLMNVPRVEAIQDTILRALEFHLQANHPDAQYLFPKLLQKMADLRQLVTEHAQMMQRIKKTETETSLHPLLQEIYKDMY
Sequence of Vitamin D3 receptor (Homo sapiens) (P11473 whole entry, looked up): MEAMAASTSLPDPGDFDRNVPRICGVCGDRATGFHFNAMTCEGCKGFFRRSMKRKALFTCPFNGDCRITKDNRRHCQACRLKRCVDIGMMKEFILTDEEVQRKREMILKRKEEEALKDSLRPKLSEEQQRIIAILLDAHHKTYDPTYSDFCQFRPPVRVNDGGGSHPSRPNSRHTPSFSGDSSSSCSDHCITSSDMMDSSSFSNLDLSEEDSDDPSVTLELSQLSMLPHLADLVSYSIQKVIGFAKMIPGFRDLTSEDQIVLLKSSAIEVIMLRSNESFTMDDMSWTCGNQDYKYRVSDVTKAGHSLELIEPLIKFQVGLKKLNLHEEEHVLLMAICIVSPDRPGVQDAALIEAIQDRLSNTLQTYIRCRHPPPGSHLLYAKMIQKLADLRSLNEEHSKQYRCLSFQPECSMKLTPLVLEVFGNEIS
Sequence of Bile acid receptor (Homo sapiens) (Q96RI1 whole entry, looked up): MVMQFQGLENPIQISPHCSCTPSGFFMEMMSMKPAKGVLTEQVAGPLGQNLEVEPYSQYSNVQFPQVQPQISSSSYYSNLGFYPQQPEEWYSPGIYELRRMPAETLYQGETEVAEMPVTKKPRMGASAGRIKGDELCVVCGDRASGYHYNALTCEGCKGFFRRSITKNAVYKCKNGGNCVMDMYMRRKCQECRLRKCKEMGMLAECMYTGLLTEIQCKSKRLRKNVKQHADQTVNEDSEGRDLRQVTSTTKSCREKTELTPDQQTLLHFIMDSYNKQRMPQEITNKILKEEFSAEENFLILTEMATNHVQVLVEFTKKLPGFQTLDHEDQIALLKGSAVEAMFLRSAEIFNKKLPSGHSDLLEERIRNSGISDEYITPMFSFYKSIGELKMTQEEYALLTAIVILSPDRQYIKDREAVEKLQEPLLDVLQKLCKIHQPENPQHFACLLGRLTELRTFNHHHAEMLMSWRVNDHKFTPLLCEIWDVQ

O=C(NCC(O)CO)c1c(I)c(C(=O)NCC(O)CO)c(I)c(N(CCO)C(=O)CO)c1I (configuration not stated)
inactive: outcome [1] | outcome [2] | Potency [3] | Potency [4] | outcome [5] | outcome [6] | Potency [7] | outcome [8] | outcome [9] | outcome [10] | Potency [11] | outcome [12] | outcome [13] | outcome [14] | outcome [15]

COC(=O)C1CC(=O)C(C(=O)OC)CC1=O (configuration not stated)
inactive: activity change, negative = cytotoxicity [1] -4.27% [at 5.95 µM] | activation [16] 3.55% [at 5.95 µM] | viability change, negative = cytotoxic [2] -19.8% [at 6.26 µM] | ratio activity, negative = inhibition [17] -19.7% [at 6.26 µM] | viability change, negative = cytotoxic [18] 25% [at 5.95 µM] | activity change, negative = cytotoxicity [5] -3.4% [at 5.95 µM] | activity change, negative = inhibition [19] 0.852% [at 6.95 µM] | viability change, negative = cytotoxic [8] 3.99% [at 6.95 µM] | activity, negative = cytotoxic [9] 4.94% [at 6.95 µM] | activation [10] 4.12% [at 6.95 µM] | activity change, negative = cytotoxicity [11] 4.71% [at 6.95 µM] | activity, negative = cytotoxicity [12] 6.36% [at 8.39 µM] | activity change, negative = inhibition [13] 0.663% [at 8.39 µM] | viability change, negative = cytotoxic [14] 2.24% [at 6.97 µM] | activation [15] 1.04% [at 6.97 µM]

Oc1cn2c(n1)Nc1ccc(Cl)c(Cl)c1C2
inactive: outcome [1] | outcome [16] | outcome [2] | outcome [17] | Potency [18] | outcome [5] | outcome [6] | outcome [19] | Potency [7] | outcome [8] | outcome [9] | outcome [10] | Potency [11] | activity, negative = cytotoxicity [12] -0.0979% [at 19 µM] | activity change, negative = inhibition [13] 0.185% [at 19 µM] | viability change, negative = cytotoxic [14] -0.119% [at 15.8 µM] | activation [15] 0.89% [at 15.8 µM]

Cc1ccc2c(c1)OCC(=O)CO2
inactive: outcome [1] | outcome [16] | outcome [2] | outcome [17] | Potency [3] | Potency [18] | Potency [4] | outcome [5] | outcome [6] | Potency [7] | outcome [9] | outcome [10] | Potency [11] | outcome [12] | outcome [13] | outcome [14] | outcome [15]

COCCc1ccc(OCC2CO2)cc1 (configuration not stated)
inactive: outcome [1] | outcome [16] | outcome [2] | outcome [17] | Potency [18] | outcome [5] | outcome [6] | outcome [19] | Potency [7] | outcome [8] | outcome [9] | outcome [10] | Potency [11] | outcome [12] | outcome [13] | outcome [14] | outcome [15]

CC(C)(C)c1cc(CCC(=O)NN)cc(C(C)(C)C)c1O
inactive: outcome [16] | outcome [2] | Potency [18] | outcome [5] | outcome [6] | outcome [19] | Potency [7] | outcome [9] | outcome [10] | Potency [11] | outcome [12] | outcome [13] | outcome [14] | outcome [15]

O=S(=O)(O)c1ccc2cc(O)c(S(=O)(=O)O)cc2c1
inactive: outcome [1] | outcome [16] | outcome [2] | outcome [17] | Potency [18] | outcome [5] | outcome [6] | outcome [19] | Potency [7] | outcome [8] | outcome [9] | outcome [10] | Potency [11] | outcome [12] | outcome [13] | outcome [14] | outcome [15]

C[C@H](N)[C@H](O)c1cccc(O)c1
inactive: outcome [16] | outcome [2] | outcome [17] | Potency [3] | Potency [18] | Potency [4] | outcome [5] | outcome [6] | outcome [19] | Potency [7] | outcome [8] | outcome [9] | outcome [10] | Potency [11] | outcome [12] | outcome [13] | outcome [14] | outcome [15]

C[C@H](CCC(=O)O)[C@H]1CC[C@H]2[C@@H]3C(=O)C[C@@H]4CC(=O)CC[C@]4(C)[C@H]3CC(=O)[C@]12C
inactive: outcome [1] | outcome [16] | outcome [2] | outcome [17] | Potency [18] | outcome [5] | outcome [6] | outcome [19] | Potency [7] | outcome [8] | outcome [9] | outcome [10] | Potency [11] | outcome [12] | outcome [13] | outcome [14] | outcome [15]
